# The supplement of paper PMC8728848
# Shown is part of a subset that was picked to be rich in the strongest signals.
# What was measured:
# Test in all cases: glycan array binding signal (z-score within array); higher = stronger binding
# Conditions in all cases: glycan notation: IUPAC condensed, linker removed; mutation: R144S
# [1] = target: Fuc(a1-2)Gal(b1-3)GlcNAc(b1-3)[Fuc(a1-3)[Gal(b1-4)]GlcNAc(b1-6)]Gal(b1-4)Glc
# Summary of the method: (§1)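 The binding signal is a Z-score computed within each array and averaged over linkers. Arrays of the same protein sequence at different concentrations or buffers were also averaged together. Data originate from 3228 arrays in the Consortium for Functional Glycomics database, kept only where the protein sequence was available.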
# [2] = target: Fuc(a1-2)Gal(b1-4)Glc6S
# Summary of the method: as §1
# [3] = target: Fuc(a1-2)Gal(b1-4)GlcNAc6S
# Summary of the method: as §1
# [4] = target: Fuc(a1-2)Gal(b1-4)[Fuc(a1-3)]GlcNAc(b1-3)Gal(b1-4)[Fuc(a1-3)]GlcNAc
# Summary of the method: as §1
# [5] = target: Fuc(a1-2)[Gal(a1-3)]Gal(b1-3)GlcNAc(b1-2)Man(a1-3)[Fuc(a1-2)[Gal(a1-3)]Gal(b1-3)GlcNAc(b1-2)Man(a1-6)]Man(b1-4)GlcNAc(b1-4)GlcNAc
# Summary of the method: as §1
# [6] = target: Fuc(a1-2)[Gal(a1-3)]Gal(b1-4)GlcNAc(b1-2)Man(a1-3)[Fuc(a1-2)[Gal(a1-3)]Gal(b1-4)GlcNAc(b1-2)Man(a1-6)]Man(b1-4)GlcNAc(b1-4)GlcNAc
# Summary of the method: as §1
# [7] = target: Fuc(a1-2)[GalNAc(a1-3)]Gal(b1-3)GlcNAc(b1-2)Man(a1-3)[Fuc(a1-2)[GalNAc(a1-3)]Gal(b1-3)GlcNAc(b1-2)Man(a1-6)]Man(b1-4)GlcNAc(b1-4)GlcNAc
# Summary of the method: as §1
# [8] = target: Fuc(a1-2)[GalNAc(a1-3)]Gal(b1-4)GlcNAc(b1-2)Man(a1-3)[Fuc(a1-2)[GalNAc(a1-3)]Gal(b1-4)GlcNAc(b1-2)Man(a1-6)]Man(b1-4)GlcNAc(b1-4)GlcNAc
# Summary of the method: as §1
# [9] = target: Fuc(a1-2)[GalNAc(a1-3)]Gal(b1-4)GlcNAc(b1-3)Gal(b1-4)GlcNAc(b1-3)Gal(b1-4)GlcNAc
# Summary of the method: as §1
# [10] = target: Fuc(a1-2)[GalNAc(a1-3)]Gal(b1-4)[Fuc(a1-3)]GlcNAc
# Summary of the method: as §1
# [11] = target: Fuc(a1-3)[Gal3S(b1-4)]GlcNAc
# Summary of the method: as §1
# [12] = target: Gal(a1-4)Gal(b1-3)GlcNAc(b1-2)Man(a1-3)[Gal(a1-4)Gal(b1-3)GlcNAc(b1-2)Man(a1-6)]Man(b1-4)GlcNAc(b1-4)GlcNAc
# Summary of the method: as §1
# [13] = target: Gal(a1-4)Gal(b1-4)Glc
# Summary of the method: as §1
# [14] = target: Gal(b1-3)GalNAc(a1-3)[Fuc(a1-2)]Gal(b1-4)GlcNAc
# Summary of the method: as §1
# [15] = target: Gal(b1-3)GlcNAc(b1-3)Gal(b1-4)GlcNAc(b1-6)[Gal(b1-3)GlcNAc(b1-3)]Gal(b1-4)Glc
# Summary of the method: as §1
# [16] = target: Gal(b1-3)[Fuc(a1-4)]GlcNAc(b1-3)Gal(b1-4)[Fuc(a1-3)]GlcNAc
# Summary of the method: as §1
# [17] = target: Gal(b1-3)[Neu5Ac(a2-6)]GalNAc
# Summary of the method: as §1
# [18] = target: Gal(b1-4)GalNAc(a1-3)[Fuc(a1-2)]Gal(b1-4)GlcNAc
# Summary of the method: as §1
# [19] = target: Gal(b1-4)GlcNAc(b1-3)[Gal(b1-4)GlcNAc(b1-6)]Gal(b1-4)GlcNAc
# Summary of the method: as §1
# [20] = target: Gal3S(b1-4)GlcNAc6S
# Summary of the method: as §1
# [21] = target: GalNAc(a1-3)Gal
# Summary of the method: as §1
# [22] = target: GalNAc(b1-3)Gal(a1-4)Gal(b1-4)GlcNAc(b1-3)Gal(b1-4)Glc
# Summary of the method: as §1
# [23] = target: GalNAc(b1-3)GalNAc
# Summary of the method: as §1
# [24] = target: GlcNAc(a1-4)Gal(b1-4)GlcNAc(b1-3)Gal(b1-4)Glc
# Summary of the method: as §1
# [25] = target: GlcNAc(b1-2)[GlcNAc(b1-4)]Man(a1-3)[GlcNAc(b1-2)Man(a1-6)]Man(b1-4)GlcNAc(b1-4)GlcNAc
# Summary of the method: as §1
# [26] = target: GlcNAc(b1-3)Gal(b1-3)GalNAc
# Summary of the method: as §1
# [27] = target: GlcNAc(b1-3)Gal(b1-4)Glc
# Summary of the method: as §1
# [28] = target: GlcNAc(b1-3)Gal(b1-4)GlcNAc
# Summary of the method: as §1
# [29] = target: Man(a1-3)[Man(a1-6)]Man
# Summary of the method: as §1
# [30] = target: Neu5Ac(a2-3)Gal(b1-4)GlcNAc6S
# Summary of the method: as §1
# [31] = target: Neu5Ac(a2-3)Gal(b1-4)[Fuc(a1-3)]GlcNAc(b1-6)[Neu5Ac(a2-3)Gal(b1-3)]GalNAc
# Summary of the method: as §1
# [32] = target: Neu5Ac(a2-3)GalNAc(b1-4)GlcNAc
# Summary of the method: as §1
# [33] = target: Neu5Ac(a2-6)GalNAc
# Summary of the method: as §1
# [34] = target: Neu5Gc(a2-3)Gal(b1-3)GlcNAc
# Summary of the method: as §1
# [35] = target: Neu5Gc(b2-6)Gal(b1-4)GlcNAc
# Summary of the method: as §1
binder,measurement,setting,value
"Gal 3 (Homo sapiens), P17931 (protein) MADNFSLHDALSGSGNPNPQGWPGAWGNQPAGAGGYPGASYPGAYPGQAPPGAYPGQAPPGAYHGAPGAYPGAPAPGVYPGPPSGPGAYPSSGQPSAPGAYPATGPYGAPAGPLIVPYNLPLPGGVVPRMLITILGTVKPNANSILDFQRGNDVAFHFNPRFNENNRRVIVCNTKLDNNWGREERQSVFPFESGKPFKIQVLVEPDHFKVAVNDAHLLQYNHRVKKLNEISKLGISGDIDLTSASYTMI",glycan array binding signal (z-score),[1],0.343
same,glycan array binding signal (z-score),[2],-0.313
same,glycan array binding signal (z-score),[3],0.788
same,glycan array binding signal (z-score),[4],-0.357
same,glycan array binding signal (z-score),[5],4.81
same,glycan array binding signal (z-score),[6],5.46
same,glycan array binding signal (z-score),[7],6.11
same,glycan array binding signal (z-score),[8],5.95
same,glycan array binding signal (z-score),[9],4.99
same,glycan array binding signal (z-score),[10],-0.356
same,glycan array binding signal (z-score),[11],-0.359
same,glycan array binding signal (z-score),[12],-0.361
same,glycan array binding signal (z-score),[13],-0.359
same,glycan array binding signal (z-score),[14],4.94
same,glycan array binding signal (z-score),[15],0.34
same,glycan array binding signal (z-score),[16],-0.357
same,glycan array binding signal (z-score),[17],-0.352
same,glycan array binding signal (z-score),[18],5.09
same,glycan array binding signal (z-score),[19],1.2
same,glycan array binding signal (z-score),[20],-0.288
same,glycan array binding signal (z-score),[21],-0.354
same,glycan array binding signal (z-score),[22],0.182
same,glycan array binding signal (z-score),[23],-0.354
same,glycan array binding signal (z-score),[24],-0.356
same,glycan array binding signal (z-score),[25],-0.341
same,glycan array binding signal (z-score),[26],-0.356
same,glycan array binding signal (z-score),[27],-0.36
same,glycan array binding signal (z-score),[28],-0.358
same,glycan array binding signal (z-score),[29],-0.354
same,glycan array binding signal (z-score),[30],-0.365
same,glycan array binding signal (z-score),[31],-0.352
same,glycan array binding signal (z-score),[32],-0.363
same,glycan array binding signal (z-score),[33],-0.364
same,glycan array binding signal (z-score),[34],-0.363
same,glycan array binding signal (z-score),[35],-0.358
